Bioassay records deposited in PubChem by National Center for Advancing Translational Sciences (NCATS).
Compounds with a hit are over-represented: about 7.5% of the library has one in this group of screens.
RORg inh: qHTS for inhibitors of ROR gamma transcriptional activity | Nuclear receptor ROR-gamma (Mus musculus), P51450 | Drosophila S2 Gal4-RORgamma UAS-luciferase reporter, 20 h | Potency, µM (highest dose often 53.6 µM), inactives show at the top dose activity change, negative = inhibition, actives largely listed as inhibitors | 310,000 tested, 5.4% active; note: potency is the fitted concentration of half-maximal effect; nearly all actives have a fitted effect of over 60% in size
Target sequence (P51450 whole entry, looked up, the tested form may be a part): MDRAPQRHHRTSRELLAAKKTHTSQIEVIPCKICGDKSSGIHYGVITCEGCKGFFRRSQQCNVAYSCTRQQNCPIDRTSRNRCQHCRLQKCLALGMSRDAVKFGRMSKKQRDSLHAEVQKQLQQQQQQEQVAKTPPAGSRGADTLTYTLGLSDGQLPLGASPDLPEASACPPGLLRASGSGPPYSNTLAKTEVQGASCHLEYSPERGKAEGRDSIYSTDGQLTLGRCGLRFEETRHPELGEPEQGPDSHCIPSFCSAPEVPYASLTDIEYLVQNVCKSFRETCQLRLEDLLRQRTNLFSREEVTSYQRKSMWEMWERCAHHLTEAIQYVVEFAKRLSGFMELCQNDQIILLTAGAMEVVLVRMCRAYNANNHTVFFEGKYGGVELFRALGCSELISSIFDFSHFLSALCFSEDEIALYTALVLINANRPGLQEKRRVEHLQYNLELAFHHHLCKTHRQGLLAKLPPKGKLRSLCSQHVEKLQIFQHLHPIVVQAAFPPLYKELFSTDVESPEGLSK
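Compounds are pin-transferred onto Drosophila Schneider cells expressing a copper-inducible Gal4–ROR gamma transactivation domain fusion. After 1 hr, copper sulfate is added to 700 uM final; luciferase is read 20 hr later.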
VP16 counter: VP16 counterscreen qHTS for inhibitors of ROR gamma transcriptional activity. Drosophila S2 Gal4-VP16 UAS-luciferase, luminescence, 20 h. Potency, µM (highest dose often 53.6 µM), for inactives: at the top dose activity, negative = inhibition, usual class: inhibitors. 310,000 tested, 3.5% active;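 note: Gal4-VP16 expression switched on by copper sulfate through the metallothionein promoter; potency is the fitted concentration of half-maximal effect; nearly all actives have a fitted effect of over 50% in size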
ELG1 repair inh: qHTS screen for small molecules that inhibit ELG1-dependent DNA repair in human embryonic kidney (HEK293T) cells expressing luciferase-tagged ELG1. AID 504467, 2011. 330,000 tested, 2.3% active. HEK293T ELG1-luciferase reporter, luminescence, 16 h; DNA damage induced by 5-fluorouridine. Potency, µM (highest dose often 46.1 µM), without a hit: at the highest dose activity change, negative = inhibition, most hits filed as inhibitors; note: potency is the fitted concentration of half-maximal effect; nearly all actives have a fitted effect of over 55% in size
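Reporter activity after DNA damage by 5-fluorouridine is monitored. Compound-treated cells incubate 16 hr at 37 °C, then ONE-Glo is added for 30 min before luminescence reading.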
B2AR arrestin: qHTS assay of beta-arrestin-biased ligands of beta2-adrenergic receptor; Beta-2 adrenergic receptor (Homo sapiens), P07550; beta-arrestin recruitment to beta2AR, cell-based reporter; Potency, µM (titrated, usually from 46.1 µM), inactives show top-dose activation, hits mostly activators; 330,000 tested, 0.02% active; AID 492947, 2010;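 note: potency is the fitted concentration of half-maximal effect; 0% = DMSO controls and full agonism = EC100 isoproterenol or metaproterenol; nearly all actives have a fitted effect of over 65% in size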
TSHR antag: Antagonists of the Thyroid Stimulating Hormone Receptor: HTS campaign | Thyrotropin receptor (Homo sapiens), P16473 | TSHR-expressing cells, TSH-stimulated cAMP HTRF, 2 h; stronger effect = lower value | activity change, negative = inhibition, % at 11.5 µM | 330,000 tested, 0.2% active;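 active = activity change below a set negative limit, meaning inhibition stronger than a set level, cut at about -70% in these data; inconclusive = activity change between two set negative limits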
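Cell-based HTRF cAMP assay; TSHR cells + compound, TSH EC80 (4nM final), 2 h, 37 deg C. Lysis with anti-cAMP cryptate and cAMP-d2, 30 min RT, read 665/620 nm.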
Starred values were filed as active, the others as inactive; [ ] = another dose, or the depositor's remark. Unless noted, calls come from the whole dose curve; as a rule, active = well fitted curve in the direction sought with a large enough effect; inconclusive = small, poorly fitted or top-dose-only effect, or another doubt; inactive = no such curve, though single readings can be large; an effect the other way counts as inactive or inconclusive. Unless noted, % is set by controls: 0 for no effect and ±100 for the full control effect.

O=C(O)c1ccc(NC2=C(N3CCOCC3)C(=O)c3ccccc3C2=O)cc1 was read as RORg inh 14%, VP16 counter 1%, ELG1 repair inh 1%, B2AR arrestin 0% and TSHR antag -4.
Screening Cc1ccc(S(=O)(=O)CNC(=S)c2cccc(C)c2)cc1 returned RORg inh 13µM*, VP16 counter inconclusive, ELG1 repair inh -8%, B2AR arrestin 2% and TSHR antag -10.
CCNc1ncc2nc(-c3cccs3)c(=O)n(CCC#N)c2n1 was read as RORg inh -1% and VP16 counter -1%.
Screening Cc1cc(C)c(O)c(-c2cc(C(=O)Nc3cccnc3)[nH]n2)c1 returned RORg inh -33%, VP16 counter -25%, ELG1 repair inh 21µM*, B2AR arrestin -1% and TSHR antag -13.
For CCn1cc(C(=O)O)c(=O)c2cnc(N3CCN(C(=S)NC(=O)c4ccc(Cl)cc4)CC3)nc21 the results were RORg inh 1µM*, VP16 counter -1%, ELG1 repair inh inconclusive, B2AR arrestin 0% and TSHR antag -16.
CC(C)=CCC/C(C)=C/CC/C(C)=C/CC/C=C(\C)CC/C=C(\C)CCC=C(C)C was read as RORg inh 9% and VP16 counter -4%.
`Cc1ccccc1OCC(=O)N/N=C/c1ccc(N2CCOCC2)o1` gave RORg inh 14µM*, VP16 counter 6.3µM*, ELG1 repair inh inconclusive, B2AR arrestin 6% and TSHR antag -15.
Screening Cc1cc(NC(=O)CSc2nnc(-c3cccc(Cl)c3)o2)no1 returned RORg inh inconclusive, VP16 counter -5%, ELG1 repair inh 0%, B2AR arrestin -1% and TSHR antag 3.
For COc1ccc(/C=C2\SC(=S)N(CCCC(=O)Nc3ccccn3)C2=O)cc1OC the results were RORg inh 4.5µM*, VP16 counter 5µM*, ELG1 repair inh 16µM*, B2AR arrestin -1% and TSHR antag -17.
COc1ccc(CN2CCN(CCSc3ccc(C)cc3)CC2)c(OC)c1OC was read as RORg inh -20%, VP16 counter 1%, ELG1 repair inh inconclusive, B2AR arrestin 0% and TSHR antag -11.
For Cc1ccc(-n2ncc3c(NCc4ccco4)ncnc32)c(C)c1 the results were RORg inh inconclusive, VP16 counter 11%, ELG1 repair inh 1%, B2AR arrestin 0% and TSHR antag 0.
`Cc1occc1C(=O)O/N=C(\N)c1ccccc1` gave RORg inh inconclusive, VP16 counter 10µM*, ELG1 repair inh inconclusive, B2AR arrestin 0% and TSHR antag 0.
For COc1cc(/C=N/NC(=O)CNC(=O)c2ccncc2)ccc1O the results were RORg inh -3%, VP16 counter -5%, ELG1 repair inh 3%, B2AR arrestin 0% and TSHR antag 8.
`O=C(NCC1CCCO1)c1ccc2nc(N3CCCCC3)sc2c1` (centres undefined) gave RORg inh 7.1µM*, VP16 counter inconclusive, ELG1 repair inh inconclusive, B2AR arrestin 0% and TSHR antag -4.
`Cc1ccc(-c2cc(C(F)F)n3ncc(C(=O)N4CCc5ccccc54)c3n2)cc1` gave RORg inh 0%, VP16 counter 0%, ELG1 repair inh 21µM*, B2AR arrestin 0% and TSHR antag 6.
For COc1ccccc1/C=C/C(=O)c1ccccc1 the results were RORg inh inconclusive, VP16 counter 0%, ELG1 repair inh inconclusive, B2AR arrestin -1% and TSHR antag -11.
Screening NC(=S)NCCC[C@H](N)C(=O)O returned TSHR antag -13.
`COc1ccc([C@H]2CC(=O)C=C(c3cc4ccccc4s3)C2)cc1OC` gave ELG1 repair inh inconclusive, B2AR arrestin -1% and TSHR antag -32.
Screening S=C(Nc1ccccc1)N1CCCCC1 returned RORg inh 11µM*, VP16 counter -17%, ELG1 repair inh -1%, B2AR arrestin 0% and TSHR antag 25.
For Cc1cc2ncn(/N=C/c3cccnc3)c2cc1C the results were RORg inh 15%, VP16 counter -29%, ELG1 repair inh -17%, B2AR arrestin 0% and TSHR antag 4.
For Cc1c(C(=O)Nc2cccc(S(=O)(=O)N3CCCC3)c2)oc2ccccc12 the results were RORg inh 2%, VP16 counter 1%, ELG1 repair inh -10%, B2AR arrestin 0% and TSHR antag -8.
For CCCNC(=O)OC[C@H]1O[C@@H](CCO/N=C2/[C@H]3O[C@@H]3[C@@H](O)[C@H]3[C@H]2CCn2c(=O)n(-c4ccccc4)c(=O)n23)C=C[C@@H]1Oc1ccc(OC)cc1 the results were RORg inh 1%[10 µM] and VP16 counter 1%[10 µM].
Screening CC(C)Oc1cccc(C(=O)NC(=S)Nc2cccc(C(F)(F)F)c2)c1 returned RORg inh 6.3µM*, VP16 counter inconclusive, ELG1 repair inh 1%, B2AR arrestin 0% and TSHR antag -19.
Screening O=C(N/N=C/c1cccs1)c1cc(-c2ccncc2)nc2ccccc12 returned RORg inh 5µM*, VP16 counter 7.1µM*, ELG1 repair inh -22%, B2AR arrestin 0% and TSHR antag 12.
`CC1CN(S(=O)(=O)c2ccc(C(=O)Nc3ccccc3F)cc2)CC(C)O1` (centres undefined) gave ELG1 repair inh -21% and B2AR arrestin 0%.
COc1cccc(NC(=O)c2ccc3c(c2)CCCC3)c1 was read as RORg inh 0%, VP16 counter -12%, ELG1 repair inh inconclusive, B2AR arrestin 0% and TSHR antag -8.
`O=C(NCc1ccccc1)N(Cc1nc2ccccc2c(=O)[nH]1)C1CCCC1` gave RORg inh 18%, VP16 counter -5%, ELG1 repair inh -16%, B2AR arrestin 0% and TSHR antag 1.
Screening CCN(CC)CCn1c(NC(=O)c2ccc(Cl)cc2)nc2ccccc21 returned RORg inh 2µM*, VP16 counter 2.5µM*, ELG1 repair inh inconclusive, B2AR arrestin 0% and TSHR antag -3.
Cc1cc(C)c2cc(C(=O)N3CCN(c4ncccc4C(F)(F)F)CC3)[nH]c2c1 was read as RORg inh 30%, VP16 counter 1%, ELG1 repair inh inconclusive, B2AR arrestin 0% and TSHR antag -5.
COc1ccc2c(C)nc(Nc3nc(C)c(C)c(=O)[nH]3)nc2c1 was read as RORg inh 5µM*, VP16 counter 2.8µM*, ELG1 repair inh inconclusive, B2AR arrestin inconclusive and TSHR antag -2.
